From PubChem BioAssay
Active and inactive are the calls of the source.

What was measured:
[1] = system: PRMT1 (protein arginine N-methyltransferase 1); assay: PRMT1 binders on small-molecule microarrays, primary screen, biochemical, small-molecule microarray, 635 nm fluorescence (AID 1088); details: small-molecule microarray binding, higher = more signal;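 also: binding of Prmt1 protein to compounds spotted on small-molecule microarray slides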
[2] = yeast growth modulation, basal conditions, primary screen, YJM789 clinical isolate, OD600, 24 h (AID 1089);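 also: growth of clinical yeast isolate S. cerevisiae YJM 789 seeded 1000 cells per well; test concentration not given here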; details: S. cerevisiae YJM789 growth, higher = more signal, called active from +8 up or from −8 down
[3] = fission yeast growth modulation, primary screen, strain 972, OD600, 24 h, no modulator (AID 1090);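 also: basal condition with compound alone and no growth modifier present; test concentration not given here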; details: S. pombe 972 growth, higher = more signal, called active from +8 up or from −8 down
[4] = S. cerevisiae growth modulation with rapamycin, primary screen, strain BY4716, OD600, 96 h (AID 1091); details: higher = more signal, called active from +8 up or from −8 down; also: test concentration not given here
[5] = target: Torsin-1A-interacting protein 2 (Homo sapiens) (UniProt Q8NFQ8); assay: LULL1 binders on small-molecule microarray, primary screen, cell lysate, human LULL1 lysate, 635/667 nm fluorescence (AID 1092); details: hLULL1 lysate binding, 635 nm fluorescence, higher = more signal;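 also: probe is lysate of COS7 cells overexpressing human LULL1; score merges per-feature 667 nm fluorescence with signal-to-noise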
Sequence of Torsin-1A-interacting protein 2 (Homo sapiens) (Q8NFQ8 whole entry, looked up): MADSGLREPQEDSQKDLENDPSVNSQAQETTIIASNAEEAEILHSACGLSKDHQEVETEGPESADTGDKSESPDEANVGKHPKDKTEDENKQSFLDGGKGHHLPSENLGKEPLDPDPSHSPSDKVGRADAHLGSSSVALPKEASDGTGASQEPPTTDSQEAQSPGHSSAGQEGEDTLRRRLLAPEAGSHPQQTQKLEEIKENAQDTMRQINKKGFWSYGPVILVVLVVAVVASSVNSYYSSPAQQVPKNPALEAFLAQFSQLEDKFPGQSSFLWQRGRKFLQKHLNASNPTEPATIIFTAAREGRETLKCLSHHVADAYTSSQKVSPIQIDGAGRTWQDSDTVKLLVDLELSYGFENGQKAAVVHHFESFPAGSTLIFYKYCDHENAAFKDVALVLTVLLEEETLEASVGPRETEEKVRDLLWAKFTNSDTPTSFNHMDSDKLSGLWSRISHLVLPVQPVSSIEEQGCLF

[6] = E. coli growth modulation, two-sided OD650, primary screen, E. coli filamentation project, strain DRC41, 24 h (AID 1093); details: OD650, 24 h, higher = more signal, called active from +8 up or from −8 down;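 also: MC1000 strain lacking acrAB efflux and sulA so SOS filamentation is blocked; test concentration not given here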
[7] = small-molecule microarray binders of probe aLefty2, primary screen, biochemical, biotinylated probe, 635/667 nm fluorescence (AID 1094); details: higher = more signal;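 also: score merges spot fluorescence near 667 nm with spot signal-to-noise ratio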
[8] = system: Noggin (protein binding on small-molecule microarray); assay: Noggin binders on small-molecule microarray, primary screen, biochemical, 635/667 nm fluorescence (AID 1095); details: 635 nm fluorescence, higher = more signal;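 also: score merges 667 nm feature fluorescence with signal to noise over triplicate slides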
[9] = target: Neurogenic locus notch homolog protein 3 (Homo sapiens) (UniProt Q9UM47); assay: NOTCH3 binders on small-molecule microarray, primary screen, biochemical, 635/667 nm fluorescence (AID 1096); details: NOTCH3 binding, 635 nm fluorescence, higher = more signal
Sequence of Neurogenic locus notch homolog protein 3 (Homo sapiens) (Q9UM47 whole entry, looked up): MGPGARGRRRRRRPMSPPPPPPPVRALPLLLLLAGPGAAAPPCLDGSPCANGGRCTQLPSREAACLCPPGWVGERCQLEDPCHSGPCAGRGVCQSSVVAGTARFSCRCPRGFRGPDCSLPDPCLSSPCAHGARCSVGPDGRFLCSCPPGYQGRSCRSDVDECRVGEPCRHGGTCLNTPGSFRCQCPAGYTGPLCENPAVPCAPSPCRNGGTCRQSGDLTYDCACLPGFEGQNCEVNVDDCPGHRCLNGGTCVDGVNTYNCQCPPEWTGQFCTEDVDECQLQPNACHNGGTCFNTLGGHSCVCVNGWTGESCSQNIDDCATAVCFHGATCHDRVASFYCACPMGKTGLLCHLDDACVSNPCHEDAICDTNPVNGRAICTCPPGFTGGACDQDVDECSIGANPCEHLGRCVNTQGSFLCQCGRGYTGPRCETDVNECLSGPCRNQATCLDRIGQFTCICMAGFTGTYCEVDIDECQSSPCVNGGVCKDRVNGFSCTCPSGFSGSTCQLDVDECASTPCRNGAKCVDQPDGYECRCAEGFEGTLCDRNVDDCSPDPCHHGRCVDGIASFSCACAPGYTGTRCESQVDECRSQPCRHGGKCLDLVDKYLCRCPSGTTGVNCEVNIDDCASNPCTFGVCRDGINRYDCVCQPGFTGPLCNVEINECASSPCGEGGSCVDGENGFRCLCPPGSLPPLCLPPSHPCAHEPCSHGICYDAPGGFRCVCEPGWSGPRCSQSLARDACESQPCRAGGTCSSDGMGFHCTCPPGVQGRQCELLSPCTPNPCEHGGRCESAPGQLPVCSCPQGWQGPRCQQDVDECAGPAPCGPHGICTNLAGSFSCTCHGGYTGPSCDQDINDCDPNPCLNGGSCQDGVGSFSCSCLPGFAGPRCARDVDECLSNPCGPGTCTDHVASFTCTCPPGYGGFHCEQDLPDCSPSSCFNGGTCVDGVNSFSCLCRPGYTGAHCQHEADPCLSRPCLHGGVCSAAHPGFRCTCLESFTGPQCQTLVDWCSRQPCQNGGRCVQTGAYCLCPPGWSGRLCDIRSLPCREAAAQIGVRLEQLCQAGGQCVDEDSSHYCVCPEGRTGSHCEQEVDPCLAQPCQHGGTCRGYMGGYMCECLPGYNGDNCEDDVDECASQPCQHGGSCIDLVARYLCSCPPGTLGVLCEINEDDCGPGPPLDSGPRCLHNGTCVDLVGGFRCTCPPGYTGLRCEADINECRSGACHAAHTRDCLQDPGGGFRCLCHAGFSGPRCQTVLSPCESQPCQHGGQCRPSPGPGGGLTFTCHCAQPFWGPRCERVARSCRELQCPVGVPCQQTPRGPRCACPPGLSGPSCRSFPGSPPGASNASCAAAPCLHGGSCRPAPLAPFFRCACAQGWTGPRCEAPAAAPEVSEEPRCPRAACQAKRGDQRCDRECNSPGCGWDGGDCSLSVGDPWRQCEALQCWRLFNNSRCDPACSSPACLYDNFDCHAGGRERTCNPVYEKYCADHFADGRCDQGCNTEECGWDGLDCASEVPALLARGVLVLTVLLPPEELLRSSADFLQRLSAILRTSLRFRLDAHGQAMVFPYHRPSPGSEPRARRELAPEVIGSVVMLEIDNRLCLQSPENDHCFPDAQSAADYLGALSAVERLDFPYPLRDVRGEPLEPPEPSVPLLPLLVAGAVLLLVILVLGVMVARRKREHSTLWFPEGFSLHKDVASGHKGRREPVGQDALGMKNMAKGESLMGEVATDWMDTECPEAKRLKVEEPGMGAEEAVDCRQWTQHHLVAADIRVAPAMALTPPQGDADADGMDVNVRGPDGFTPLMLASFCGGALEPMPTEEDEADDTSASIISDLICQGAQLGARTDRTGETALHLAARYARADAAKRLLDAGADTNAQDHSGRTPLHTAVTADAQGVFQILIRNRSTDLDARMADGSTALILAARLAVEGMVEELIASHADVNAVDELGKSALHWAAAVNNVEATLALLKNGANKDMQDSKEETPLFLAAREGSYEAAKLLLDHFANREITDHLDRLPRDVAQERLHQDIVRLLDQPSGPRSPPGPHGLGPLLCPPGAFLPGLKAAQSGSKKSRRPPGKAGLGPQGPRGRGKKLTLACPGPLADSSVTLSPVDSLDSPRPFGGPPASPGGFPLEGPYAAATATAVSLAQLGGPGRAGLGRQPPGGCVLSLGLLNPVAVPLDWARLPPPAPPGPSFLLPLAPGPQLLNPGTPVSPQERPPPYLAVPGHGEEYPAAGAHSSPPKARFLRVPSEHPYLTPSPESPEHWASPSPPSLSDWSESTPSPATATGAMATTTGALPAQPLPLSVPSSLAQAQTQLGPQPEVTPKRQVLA

[10] = small-molecule microarray binders of probe aEGFR, primary screen, biochemical, biotinylated probe, 635/667 nm fluorescence (AID 1097); details: higher = more signal;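 also: probe is a biotinylated anti-EGFR antibody binding compounds printed on slides; score combines fluorescence near 667 nm and signal to noise of each spot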
[11] = system: Plasmodium falciparum Sir2 (PF13_0152, Sir2A); assay: pfSir2 binders on small-molecule microarrays, primary screen, biochemical, small-molecule microarray, 635 nm fluorescence (AID 1098); details: small-molecule microarray binding, fluorescence 635 nm; higher = more signal;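 also: score merges spot fluorescence intensity with its signal-to-noise ratio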
[12] = small-molecule microarray binders of probe aDKK1, primary screen, biochemical, biotinylated probe, 635/667 nm fluorescence (AID 1099); details: higher = more signal;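 also: score merges 667nm spot fluorescence with signal to noise across triplicate slides; reference of the scale not given here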
[13] = small-molecule microarray binders of probe aCHRDL2, primary screen, biochemical, biotinylated probe, 635/667 nm fluorescence (AID 1100); details: higher = more signal
[14] = splicing luciferase reporter signal modulators, primary screen, spliceosome inhibition project, cell-based, HEK293, splice +/- reporter (AID 1101); details: luminescence, 24 h, higher = more signal, called active from +8 up or from −8 down;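 also: HEK293 cells carrying a splicing-competent luciferase reporter gene; test concentration not given here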
[15] = target: Fibroblast growth factor 10 (Homo sapiens) (UniProt O15520); assay: FGF10 binders on small-molecule microarrays, primary screen, biochemical, small-molecule microarray, 635 nm fluorescence (AID 1102); details: FGF10 binding, fluorescence 635 nm, higher = more signal
Sequence of Fibroblast growth factor 10 (Homo sapiens) (O15520 whole entry, looked up): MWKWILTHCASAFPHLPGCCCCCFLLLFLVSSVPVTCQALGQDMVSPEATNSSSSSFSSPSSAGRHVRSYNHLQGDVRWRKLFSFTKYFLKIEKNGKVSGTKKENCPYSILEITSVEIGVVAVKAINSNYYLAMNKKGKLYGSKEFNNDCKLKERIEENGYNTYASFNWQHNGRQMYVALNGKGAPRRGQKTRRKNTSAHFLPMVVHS

[16] = system: glycogen synthase kinase-3 (GSK3A per assay name; protocol says GSK3B); assay: GSK3 binders on small-molecule microarrays, primary screen, biochemical, small-molecule microarray, 635 nm fluorescence, GSK3A (AID 1103); details: small-molecule microarray binding, fluorescence 635 nm; higher = more signal; also: the record names both GSK3A and GSK3B
[17] = target: Epidermal growth factor receptor (Homo sapiens) (UniProt P00533); assay: EGFR binders on small-molecule microarrays, primary screen, biochemical, small-molecule microarray, 635 nm fluorescence (AID 1104); details: EGFR binding, higher = more signal;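 also: score merges 667 nm emission intensity with spot signal to noise over triplicate slides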
Sequence of Epidermal growth factor receptor (Homo sapiens) (P00533 whole entry, looked up): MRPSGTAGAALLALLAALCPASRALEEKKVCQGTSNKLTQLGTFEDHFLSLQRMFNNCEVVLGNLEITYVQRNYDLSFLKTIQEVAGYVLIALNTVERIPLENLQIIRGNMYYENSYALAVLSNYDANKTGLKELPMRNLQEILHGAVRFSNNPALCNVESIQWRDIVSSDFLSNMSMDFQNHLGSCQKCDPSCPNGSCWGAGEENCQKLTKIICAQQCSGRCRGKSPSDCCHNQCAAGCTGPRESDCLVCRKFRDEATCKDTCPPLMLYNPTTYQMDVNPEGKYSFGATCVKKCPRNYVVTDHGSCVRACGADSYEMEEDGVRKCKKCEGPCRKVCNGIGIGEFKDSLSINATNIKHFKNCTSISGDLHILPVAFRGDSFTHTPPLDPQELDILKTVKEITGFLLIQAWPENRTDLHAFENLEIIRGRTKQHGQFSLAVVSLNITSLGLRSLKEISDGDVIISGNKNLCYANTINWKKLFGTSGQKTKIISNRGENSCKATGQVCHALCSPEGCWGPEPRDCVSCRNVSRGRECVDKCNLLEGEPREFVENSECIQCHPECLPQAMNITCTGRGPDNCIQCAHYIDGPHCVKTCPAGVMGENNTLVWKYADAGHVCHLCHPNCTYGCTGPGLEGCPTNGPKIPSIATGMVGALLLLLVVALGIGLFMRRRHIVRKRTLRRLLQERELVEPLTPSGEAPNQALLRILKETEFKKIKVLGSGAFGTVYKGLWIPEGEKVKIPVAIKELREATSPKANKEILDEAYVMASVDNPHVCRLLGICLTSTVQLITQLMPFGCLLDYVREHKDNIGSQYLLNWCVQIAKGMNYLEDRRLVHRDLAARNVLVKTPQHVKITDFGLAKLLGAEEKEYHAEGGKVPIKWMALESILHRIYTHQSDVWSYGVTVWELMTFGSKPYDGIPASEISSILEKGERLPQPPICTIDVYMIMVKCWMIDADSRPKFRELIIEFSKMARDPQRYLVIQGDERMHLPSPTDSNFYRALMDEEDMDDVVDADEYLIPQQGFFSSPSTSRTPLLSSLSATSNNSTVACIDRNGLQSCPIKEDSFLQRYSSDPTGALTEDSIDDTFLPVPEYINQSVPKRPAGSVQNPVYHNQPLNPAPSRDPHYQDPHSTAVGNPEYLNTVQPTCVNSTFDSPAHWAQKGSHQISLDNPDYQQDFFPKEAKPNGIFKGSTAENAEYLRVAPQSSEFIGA

[18] = target: Follistatin-related protein 3 (Homo sapiens) (UniProt O95633); assay: FSTL3 binders on small-molecule microarrays, primary screen, biochemical, small-molecule microarray, 635 nm fluorescence (AID 1105); details: FSTL3 binding, higher = more signal;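 also: score merges emission near 667 nm and signal to noise per printed spot across three slides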
Sequence of Follistatin-related protein 3 (Homo sapiens) (O95633 whole entry, looked up): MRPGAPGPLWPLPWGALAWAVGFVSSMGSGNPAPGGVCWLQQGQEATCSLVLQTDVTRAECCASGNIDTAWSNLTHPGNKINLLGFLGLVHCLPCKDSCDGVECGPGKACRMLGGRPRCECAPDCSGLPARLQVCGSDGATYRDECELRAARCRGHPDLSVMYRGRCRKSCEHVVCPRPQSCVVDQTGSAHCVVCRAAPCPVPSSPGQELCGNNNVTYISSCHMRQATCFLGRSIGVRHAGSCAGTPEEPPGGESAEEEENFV

[19] = target: Dickkopf-related protein 1 (Homo sapiens) (UniProt O94907); assay: DKK1 binders on small-molecule microarrays, primary screen, biochemical, small-molecule microarray, 635 nm fluorescence scan (AID 1106); details: DKK1 binding, higher = more signal;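 also: score merges emission near 667 nm with signal to noise over three replicate slides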
Sequence of Dickkopf-related protein 1 (Homo sapiens) (O94907 whole entry, looked up): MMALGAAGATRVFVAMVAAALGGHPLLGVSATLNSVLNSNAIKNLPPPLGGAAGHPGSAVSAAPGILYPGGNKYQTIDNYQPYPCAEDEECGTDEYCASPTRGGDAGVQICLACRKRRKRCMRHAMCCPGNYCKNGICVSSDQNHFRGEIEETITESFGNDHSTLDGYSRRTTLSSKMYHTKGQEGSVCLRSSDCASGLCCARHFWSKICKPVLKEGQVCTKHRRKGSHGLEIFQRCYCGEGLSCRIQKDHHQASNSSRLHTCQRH

[20] = system: Inhibin beta A chain (activin A); assay: INHBA (activin A) binders on microarrays, primary screen, biochemical, small-molecule microarray, 635 nm fluorescence scan (AID 1107); details: small-molecule microarray binding, higher = more signal;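 also: mouse activin A protein probed at 4.33 µg/mL on printed slides; score merges bound-protein fluorescence near 667 nm with spot signal-to-noise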

Row | SMILES | composite z-score [1] | z-score [2] | z-score [3] | z-score [4] | composite z-score [5] | z-score [6] | composite z-score [7] | composite z-score [8] | composite z-score [9] | composite z-score [10] | composite z-score [11] | composite z-score [12] | composite z-score [13] | z-score [14] | composite z-score [15] | composite z-score [16] | composite z-score [17] | composite z-score [18] | composite z-score [19] | composite z-score [20]
1 | O=C1NC(=O)C2C1C=CC(C(O)c1ccccc1)N2Nc1ccc(Cl)cc1Cl (stereo not given) | 1.56 | -25.6 (active) | -4.35 (inactive) | -1.48 (inactive) | 3.74 | -1.8 (inactive) | 0.0847 | 0.385 | 1.12 | 0.063 | 1.62 | 0.394 | 0.914 | -1.36 (inactive) | 1.14 | 1.27 | 0.531 | 1.27 | -0.0035 | 0.705
2 | CN1C(=O)C2C=CC(C(O)Cc3ccccc3)N(Nc3ccccc3)C2C1=O (stereo not given) | 0.0459 | 0.398 (inactive) | 0.0113 (inactive) | -0.0322 (inactive) | 3.43 | -1.05 (inactive) | 0.126 | 0.129 | 0.297 | -0.071 | 0.36 | 0.645 | 0.898 | -0.00929 (inactive) | 0.235 | -0.442 | -0.389 | -0.0978 | -0.549 | 0.437
3 | COC(=O)[C@@]1(Cc2ccc(OC)cc2)[C@H]2c3cc(C(=O)N(C)C)n(Cc4cccc5ccccc45)c3C[C@H]2CN1C(=O)c1ccccc1 | 0.219 | -0.386 (inactive) | 0.514 (inactive) | 1.46 (inactive) | 2.78 | -0.223 (inactive) | 1.07 | 0.841 | 0.481 | 0.92 | 0.971 | 1.8 | 0.771 | -3.61 (inactive) | 1.04 | 0.329 | 0.671 | 0.553 | 0.208 | 0.537
4 | COc1ccc([Si](C)(C)[C@@H]2[C@@H](CC(=O)N3Cc4ccccc4C[C@H]3CO)O[C@]3(C(=O)N(C)c4c(Br)cc(C)cc43)[C@H]2C)cc1 | 1.54 | -0.069 (inactive) | 1.2 (inactive) | 2.03 (inactive) | 1.84 | 0.064 (inactive) | -0.174 | 1.55 | 1.12 | -0.0409 | 0.859 | -0.0347 | -0.311 | -2.12 (inactive) | 1.33 | 0.954 | 0.968 | 1.08 | 0.685 | 1.13
5 | O=C1c2ccccc2[C@](Cc2ccccc2I)(C(=O)NC2CC2)[C@H](c2ccc(CO)cc2)N1C1CCCCC1 | 1.56 | 1.13 (inactive) | 0.525 (inactive) | 2.36 (inactive) | 2.38 | 0.257 (inactive) | -0.224 | 0.62 | 1.05 | -0.36 | 1.19 | -0.809 | -0.589 | -0.578 (inactive) | 0.724 | 1.33 | 0.543 | 1.05 | 0.529 | 0.435
6 | C=CCOC(=O)[C@@H]1[C@H]2C(=O)O[C@H](c3ccccc3)[C@H](c3ccccc3)N2[C@H](c2ccc(OCCOC(=O)[C@@H]3C[C@@H]4C(=O)N[C@@H](CCCCN(C)C)C(=O)N4[C@@H]3c3ccc(O)cc3)cc2)[C@@]12C(=O)Nc1ccc(I)cc12 | 1.51 | 0.767 (inactive) | -0.858 (inactive) | 1.51 (inactive) | 2.95 | -0.907 (inactive) | -0.119 | 1.24 | 1.11 | 0.0727 | 1.14 | -0.0242 | 0.0749 | -0.0143 (inactive) | 0.767 | 1.13 | 1.01 | 1.04 | 1.11 | 0.347
7 | CCCCC=C[C@@H](NC(=O)Oc1cccc(C(F)(F)F)c1)c1ccccc1 | 0.745 | 1.06 (inactive) | 0.0148 (inactive) | 1.01 (inactive) | 0.277 | -2.21 (inactive) | 0.839 | -0.0732 | 1.08 | 0.4 | 0.495 | 1.45 | 0.879 | -1.75 (inactive) | 1.09 | 0.992 | 0.185 | 0.719 | -0.432 | 1.16
8 | COc1ccc(C(=O)Nc2ccc(CN3C(=O)[C@@]4(O[C@@H](CC(=O)N5CCC[C@H]5CO)[C@H]([Si](C)(C)c5ccc(OC)cc5)[C@H]4C)c4ccccc43)cc2)cc1 | 1.55 | -0.466 (inactive) | -0.838 (inactive) | -0.436 (inactive) | 2.07 | 0.632 (inactive) | -0.0134 | 1.05 | 1.09 | 0.131 | 1.4 | -0.143 | -0.0233 | -0.681 (inactive) | 1.38 | 1.29 | 1.02 | 1.44 | 1.14 | 0.715
9 | COCCOC(=O)N1C(=O)[C@@]2(c3cc(C#CC4(O)CCCCCC4)ccc31)[C@H](c1ccc(O)cc1)N1[C@H](c3ccccc3)[C@H](c3ccccc3)OC(=O)[C@H]1[C@@H]2C(=O)Nc1nc2ccccc2s1 | 1.35 | 0.861 (inactive) | -0.0153 (inactive) | 0.383 (inactive) | 3.08 | -0.369 (inactive) | 1.04 | 1.59 | 1.1 | 0.292 | 0.483 | 1.17 | 0.784 | -0.54 (inactive) | 1.35 | 1.31 | 0.487 | 1.38 | 0.857 | 1.33
